Screens deposited in PubChem BioAssay by National Center for Advancing Translational Sciences (NCATS).
A selection: hits, their analogues and other compounds. The true share with any hit is near 3.3%.
PLK1 PBD block: qHTS for Inhibitors of PLK1-PDB (polo-like kinase 1 - polo-box domain): Primary Screen | Serine/threonine-protein kinase PLK1 (Homo sapiens), P53350 | Plk1 PBD binding of FITC phosphopeptide, fluorescence polarization | Potency, µM, without a hit: max response, negative = inhibition, hits mostly inhibitors | actives 2.8% (n = 360,000) | AID 720504, 2013; note: potency is the fitted concentration of half-maximal effect; series mostly up to about 57 µM; nearly all actives have a fitted effect of over 65% in size
PI5P4K alpha inh: qHTS for Inhibitors of phosphatidylinositol 5-phosphate 4-kinase (PI5P4K); Phosphatidylinositol 5-phosphate 4-kinase type-2 alpha (Homo sapiens), P48426; PI5P4Kalpha enzyme, ADP-Glo luminescence, 60 min; hits give low values; max response, %; actives 1.2% (n = 330,000); AID 652105, 2013; active = max response of -50% or lower; inconclusive = between -30% and -50%; inactive = -30% or higher; note: value at the top dose of about 77 µM
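PI5P4Kalpha ADP-Glo assay; 5 microM ATP final; 60 min RT reaction; HEPES pH 7.4/EGTA/CHAPS, 5% DMSO; controls lacking substrate or enzyme; luminescent end-point.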
USP1-UAF1 inh: Inhibitors of USP1/UAF1: Primary Screen. recombinant USP1/UAF1, Ub-Rhodamine cleavage fluorescence. Potency, µM (series often up to 57.1 µM), without a hit: at the highest dose activity change, negative = inhibition, most hits filed as inhibitors. actives 0.23% (n = 390,000); note: potency is the fitted concentration of half-maximal effect; nearly all actives have a fitted effect of over 60% in size
Target sequence (O94782 whole entry, looked up): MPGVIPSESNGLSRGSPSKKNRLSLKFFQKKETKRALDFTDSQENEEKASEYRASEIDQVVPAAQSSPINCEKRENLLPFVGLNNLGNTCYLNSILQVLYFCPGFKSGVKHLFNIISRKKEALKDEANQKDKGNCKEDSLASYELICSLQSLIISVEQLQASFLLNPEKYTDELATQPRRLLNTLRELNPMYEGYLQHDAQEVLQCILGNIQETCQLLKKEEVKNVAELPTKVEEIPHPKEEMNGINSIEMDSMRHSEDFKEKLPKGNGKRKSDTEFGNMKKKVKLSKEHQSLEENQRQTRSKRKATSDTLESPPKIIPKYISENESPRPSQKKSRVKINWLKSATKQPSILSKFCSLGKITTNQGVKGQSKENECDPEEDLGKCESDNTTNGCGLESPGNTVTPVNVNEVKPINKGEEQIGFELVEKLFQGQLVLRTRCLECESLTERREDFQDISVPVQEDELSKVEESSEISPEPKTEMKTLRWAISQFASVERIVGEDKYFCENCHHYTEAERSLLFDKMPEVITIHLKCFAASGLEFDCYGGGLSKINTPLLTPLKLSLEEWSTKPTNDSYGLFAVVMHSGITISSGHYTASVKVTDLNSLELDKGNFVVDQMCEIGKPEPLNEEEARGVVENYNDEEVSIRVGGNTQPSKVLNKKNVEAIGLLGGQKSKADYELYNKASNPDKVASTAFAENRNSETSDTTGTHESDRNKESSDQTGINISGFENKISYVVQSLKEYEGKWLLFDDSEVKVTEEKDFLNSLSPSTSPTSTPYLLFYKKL
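USP1/UAF1 complex at 1 nM was preincubated with compound for 15 min at room temperature, then Ub-Rho substrate (150nM final) was added. Fluorescence (480/540 nm) was read kinetically, 6 reads every 60 seconds.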
WRN helicase inh: qHTS for Inhibitors of WRN Helicase; AID 651768, 2012; Bifunctional 3'-5' exonuclease/ATP-dependent helicase WRN (Homo sapiens), Q14191; actives 0.46% (n = 360,000); WRN helicase unwinding, fluorescent forked duplex, kinetic; Potency, µM (top dose mostly 114 µM), for inactives: at the top dose activity change, negative = inhibition, most hits filed as inhibitors; note: potency is the fitted concentration of half-maximal effect; nearly all actives have a fitted effect of over 55% in size
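Kinetic fluorescence helicase assay: unwinding of a quenched forked DNA duplex (100 nM final) with 2 mM ATP final raises red fluorescence (525/598 nm). Compounds sat 15 min at room temperature with 20 nM WRN beforehand.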
USP2a inh: qHTS Assay for Inhibitors of Ubiquitin-specific Protease USP2a Using CHOP2 as the Reporter; USP2 core, Ub-CHOP2 coupled fluorogenic reporter, 485/531; Potency, µM (highest dose often 38.3 µM), for inactives: top-dose activity change, negative = inhibition, hits mostly inhibitors; actives 0.01% (n = 330,000);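 note: potency is the fitted concentration of half-maximal effect; plate controls were DMSO wells for no effect and full inhibition by NEM control for full effect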
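USP2 core (10nM final) preincubated 30min RT with compound in 20mM Tris-HCl pH 8.0, 2mM CaCl2, 2mM beta-mercaptoethanol, 0.05% CHAPS; 25nM Ub-CHOP2 plus 25nM reporter substrate added, fluorescence (Ex485/Em531) read after 60min.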
Active calls of the source: *; ? = inconclusive; · = no result given; [ ] = remark or other dose. Unless noted, calls come from the whole dose curve; as a rule, active = well fitted curve in the direction sought with a large enough effect; inconclusive = small, poorly fitted or top-dose-only effect, or another doubt; inactive = no such curve, though single readings can be large; an effect the other way counts as inactive or inconclusive. Unless noted, % is set by controls: 0 for no effect and ±100 for the full control effect.

SMILES	PLK1 PBD block	PI5P4K alpha inh	USP1-UAF1 inh	WRN helicase inh	USP2a inh
COc1ccc(CNC(=O)[C@H](C)NC(=O)C2CC(=O)N(c3ccc(OC)cc3)C2)cc1 (some centres undefined)	26.7µM*	-5.7	-5.9%	1.0%	0.3%
CCCCC[C@@H]1C=C(C(=O)O)[C@H](c2ccc(CC)cc2)N1S(=O)(=O)c1ccc(C)cc1	26.7µM*	16.3	-3.0%	-6.4%	-15.0%
CN1C(=O)/C(=C\C(=O)c2cccs2)c2ccccc21	16.8µM*	0.0	-19.6%	-13.9%	6.6%
CC(NC(=O)CCn1c(=S)[nH]c2ccsc2c1=O)c1ccccc1 (centres undefined)	-10.9%	-11.0	3.6%	-15.2%	1.2%
CCn1cc(/C=C(\NC(=O)c2ccc(OC)c(OC)c2)C(=O)N2CCN(C)CC2)c2ccccc21	26.7µM*	-2.8	-24.1%	-3.9%	-0.2%
COCCCNC1=C(C#N)C(=O)NC(c2cccs2)S1 (centres undefined)	-25.6%	-17.6	-11.9%	1.8%	·
Brc1ccc(Nc2c3c(nc4nncn24)CCC3)cc1	·	·	4.6%	·	·
O=C1ON=C(c2ccccc2)/C1=C/c1ccc(O)cc1	1.68µM*	?	-14.8%	-31.9%	-0.5%
COc1ccc(C2=NC3(CCCCCC3)N(CC(=O)Nc3cccc(Cl)c3)C2=O)cc1	·	·	-23.0%	·	·
CCOc1ccc(CCNC(=O)c2ccc3c(=O)[nH]c4c(C(=O)NC(C)C)sc(=S)n4c3c2)cc1	?	-1.2	-14.1%	-4.9%	2.9%
CC(=O)c1cccc(NS(=O)(=O)c2cc(-c3onc(C)c3C)ccc2C)c1	·	·	-5.8%	·	·
CC(NC(=O)c1cccs1)c1ccc(Br)cc1 (centres undefined)	-28.0%	-2.3	-12.2%	-24.3%	·
COC(=O)c1cc2occc2n1CC(=O)Nc1ccc(N(C)C)cc1	·	·	-11.4%	·	·
COC(=O)c1sccc1S(=O)(=O)N(CC(=O)Nc1c(C)cccc1C)c1ccc(C)c(C)c1	·	·	-22.1%	·	·
Cc1cccc(OCC(=O)NCc2ccc3c(c2)CCN3C(=O)c2ccccc2)c1	·	·	8.0%	·	·
CCCn1c2ccc(C)cc2c2n[nH]c(=S)nc21	26.7µM*	-8.4	-10.6%	-8.0%[57.1 µM]	0.7%
COc1ccc(CCNC(=O)c2ccc3c(c2)CCN3S(=O)(=O)c2ccc(C)cc2)cc1OC	·	·	-26.0%	·	·
CC1=NN(c2ccccc2)C(=O)/C1=C/c1cccs1	16.8µM*	8.6	-27.9%	?	2.0%
COc1ccc(-c2cn3nc(N4CCCC(C(=O)Nc5ccccc5OC)C4)sc3n2)cc1 (centres undefined)	·	·	-15.2%	·	·
COc1ccc(C(=O)N/N=C(/C)c2ccc(N3CCCCC3)cc2)cc1	29.9µM*	-15.2	-6.4%	4.5%	2.3%
COc1ccc(OC)c(NC(=O)c2cc3c(n(-c4ccc(Cl)cc4)c2=O)CC(C)(C)CC3=O)c1	·	·	-24.5%	·	·
